A selection: hits, their analogues and other compounds. The true share with any hit is near 3.2%.
AMA1 RON2 block – AMA1-RON2 (P. falciparum) interaction inhibition; Potency, µM (top dose mostly 58.2 µM), hits mostly inhibitors; AlphaScreen AMA1-biotinylated RON2 peptide binding; actives 0.2% (n = 360,000); AID 720542; further: nearly all actives have a fitted effect of over 45% in size
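AMA1 (3D7) with his tag at 25 nM final met compounds first, then biotinylated RON2 peptide at 25 nM; detection used donor plus acceptor beads, 10 µg/mL apiece, read by AlphaScreen after 30 min at room temperature.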
AmpC detergent – AmpC beta-lactamase inhibition with detergent present; Potency, µM (series often up to 114 µM), usual class: inhibitors; AID 485294; actives 0.041% (n = 370,000); AmpC hydrolysis of nitrocefin, absorbance 480 nm, 0.01% Triton; further: nearly all actives have a fitted effect of over 25% in size
Target sequence (P00811 whole entry, looked up): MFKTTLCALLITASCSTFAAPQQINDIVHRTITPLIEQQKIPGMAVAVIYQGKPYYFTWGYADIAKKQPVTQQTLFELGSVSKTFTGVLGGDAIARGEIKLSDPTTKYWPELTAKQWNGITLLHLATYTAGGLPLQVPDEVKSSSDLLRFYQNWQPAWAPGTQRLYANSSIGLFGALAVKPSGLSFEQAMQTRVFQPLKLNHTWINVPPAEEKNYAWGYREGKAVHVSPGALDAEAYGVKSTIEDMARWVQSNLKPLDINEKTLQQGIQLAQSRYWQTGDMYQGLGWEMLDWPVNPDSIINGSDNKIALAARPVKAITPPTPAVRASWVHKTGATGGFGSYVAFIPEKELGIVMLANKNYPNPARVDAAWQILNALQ
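AmpC (5.3 nM in the dispensed reagent) in 20 mM phosphate pH 7.0 with 0.01% (detergent screen) or 0.0001% Triton X-100 was preincubated with compounds for 15 min at room temperature. Nitrocefin was then added from an 800 uM solution, and hydrolysis was followed at 480 nm.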
AmpC inh no detg – AmpC beta-lactamase inhibition without detergent; AmpC nitrocefin hydrolysis, absorbance 480 nm, 0.0001% Triton; P00811; Potency, µM (doses to about 57.1 µM), actives largely listed as inhibitors; actives 0.52% (n = 330,000); further: nearly all actives have a fitted effect of over 20% in size
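AmpC (5.3 nM in the dispensed reagent) in 20 mM phosphate pH 7.0 with 0.01% (detergent screen) or 0.0001% Triton X-100 was preincubated with compounds for 15 min at room temperature. Nitrocefin was then added from an 800 uM solution, and hydrolysis was followed at 480 nm.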
Sm TGR inh – blocks Schistosoma mansoni thioredoxin glutathione reductase; purified TGR, DTNB reduction, TNB absorbance 405 nm; Potency, µM (top dose mostly 114 µM), hits mostly inhibitors; actives 3% (n = 360,000); AID 485364; Q962Y6; further: nearly all actives have a fitted effect of over 60% in size
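TGR 20 nM + NADPH 100 uM (dispensed conc.), cpd preinc 15 min RT; start with NADPH (500 uM addition) then DTNB (15 mM addition). Kinetic TNB absorbance, 405 nm filter. Four-parameter Hill fit across titration.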
RE007 growth inh – less growth of the S. pombe RE007 Vpr strain; S. pombe RE007 Vpr strain, BacTiter-Glo ATP luminescence, 24 h; Potency, µM (series often up to 92.2 µM), actives largely listed as inhibitors; actives 0.21% (n = 360,000); active means well fitted falling curve with a large enough effect; inconclusive means small, poorly fitted or top-dose-only effect; inactive means no such curve, though single readings can be large or run the other way; further: nearly all actives have a fitted effect of over 50% in size
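Fission yeast RE007 carrying one integrated HIV-1 vpr copy, seeded at OD 0.01 in PMG+AL medium with 23 nL pinned compound. Grown 24 h at 30 degrees; viability read by BacTiter-Glo luminescence after 5 min.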
Hits are given with their value; n = inactive; u = inconclusive; x = no result shown; [ ] = remark or other dose. Unless noted, the call rests on the fitted dose curve; in most records, active means well fitted curve in the direction sought with a large enough effect; inconclusive means small, poorly fitted or top-dose-only effect, or another doubt; inactive means no such curve, though single readings can be large; an effect the other way counts as inactive or inconclusive.

SMILES	AMA1 RON2 block	AmpC detergent	AmpC inh no detg	Sm TGR inh	RE007 growth inh
COc1ccccc1N1CCN(C(=O)/C=C/c2ccco2)CC1	n	n	n	50.1µM	n
O=C1/C(=C/c2cccnc2)SC(=S)N1CC1CCCO1 (stereo not given)	n	u	n[11.4 µM]	n	n
Cc1ccc(-c2ccc(CCC(=O)O)o2)cc1	n	n	n	13µM	n
Cc1ccc(/C=C/C(=O)O)cc1S(=O)(=O)N(C)CCO	n	n	n	22µM	n
O=C(O)c1ccc(Nc2nc3c(s2)CCCC3)cc1	n	n	n	x	n
O=c1c(N2CCN(c3ccc(F)cc3)CC2)csc2ccc(F)cc12	x	n	x	n	x
O=C(CNC(=O)c1ccc(Cl)cc1)OCc1cc(=O)n2ccsc2n1	x	n	x	35µM	x
CCOc1ccc(S(=O)(=O)N(CC(=O)Nc2cccnc2)c2ccccc2)cc1	x	n	x	n	x
COC(=O)C[C@]1(C(=O)OC)CN(C#N)N(c2ccc(Cl)cc2)C12c1ccccc1-c1ccccc12	n	u	n	n	n
CCc1ccc(Nc2cc(C)nc3nc(Cc4ccc(Cl)cc4)nn23)cc1	x	n	x	n	x
Nc1nc(-c2ccc(Cl)cc2)c(N=Nc2ccc(S(=O)(=O)N3CCOCC3)cc2)s1	n	n	n	n	n
CCOCCCn1c(=N)c(C(=O)NCc2cccnc2)cc2c(=O)n3cc(C)ccc3nc21	x	n	x	n	x
O=C(NCc1ccccn1)c1ccco1	n	n	n	50µM	n
CCOC(=O)c1cc(-c2ccccc2)n(CCC(=O)Nc2nc3c(C)cccc3s2)c1C	x	n	x	n	x
Cc1ccc(C(C(=O)NC2CCCC2)N(Cc2cccnc2)C(=O)c2snc(C(N)=O)c2N)o1 (stereo not given)	n	n	n	45µM	n
COc1ccc(-c2ccc(C(=O)NCc3ccc(N4CCN(C)CC4)cc3)c3occc23)c(C)c1	15.8µM	x	x	x	n
Cc1ccccc1C(=O)Nc1sc2c(c1C(=O)N1CCCCC1)CCC(C)C2 (stereo not given)	x	n	x	n	x
O=C(COc1ccc(Cl)cc1)Nc1ccc(N2CCN(C(=O)c3ccco3)CC2)cc1	n	n	n	n	u
COc1ccc(C2=NNC(c3cc(Cl)cc4c3OCOC4)C2)c(O)c1 (stereo not given)	x	n	n	x	x
COc1ccccc1C(CCN(Cc1ccccc1)C(C)=O)c1ccco1 (stereo not given)	n	n	n	18µM	n
CC(=O)N1CCc2cc(S(=O)(=O)NC(Cc3ccccc3)C(=O)Nc3ccc(Cl)cc3)ccc21 (stereo not given)	x	n	x	n	x
CO/N=C(/C(=O)N[C@@H]1C(=O)N2C(C(=O)O)=CCS[C@H]12)c1cnc(N)s1	x	50µM	n	n	x
CCCn1c(CCC(=O)Nc2cc(OC)cc(OC)c2)nc2cccnc21	x	n	x	n	x
CCc1cccc(NC(=O)Cn2c(-c3ccc(F)cc3)cc(C(C)=O)c2C)c1	x	n	x	n	x
COc1cc(N2C(=O)C=CC2=O)ccc1N1C(=O)C=CC1=O	n	x	x	x	n
SMILES	AMA1 RON2 block	AmpC detergent	AmpC inh no detg	Sm TGR inh	RE007 growth inh
CN=c1scc(-c2ccccc2F)n1/N=C/c1ccc(O)c(O)c1O	n	n	n	18µM	u
Cc1ccc(/C=C/C(=O)OCn2nnc3ccccc3c2=O)o1	n	n	n	n	n
CCCCN(C)c1nc(-c2ccco2)c2c(c1C#N)CC(C)(C)OC2	n	u	n	2.8µM	n
COc1cccc(Cn2cnc3c(N)c(C)c(C)cc32)c1	n	n	n	n	n
COc1ccc(C(=O)C(CN2CCCC2)c2ccccc2)cc1 (stereo not given)	n	n	n	n	u
N#Cc1nc(-c2ccco2)oc1NCc1cccnc1	n	n	n	89µM	n
CCOC(=O)c1cccc(NC(=O)CCCn2nc(C)c3c(C)n(-c4ccccc4)nc3c2=O)c1	x	n	x	n	x
CC(=O)N1CCOc2cc(S(=O)(=O)Nc3cccc(C(F)(F)F)c3)c(Cl)cc21	x	n	n	n	x
Cc1cc2cc(CNC(=O)c3ccc(Br)o3)ccc2[nH]1	n	n	n	40µM	n
O=C(NC(=S)NCCc1ccccc1)c1ccccc1F	n	n	n	40µM	n
COc1ccccc1CNC(=O)CCS(=O)(=O)c1ccc2c(c1)CC(C)N2C(=O)C1CC1 (stereo not given)	n	n	n	n	n
O=C(COc1ccc([N+](=O)[O-])cc1)Nc1ccc(N2CCN(C(=O)c3ccco3)CC2)cc1	n	n	n	35µM	n
O=C(O)c1ccc(-c2ccccc2)[nH]c1=O	n	n	n	n	n
COc1ccc(NC(=O)CSC2=Nc3ccccc3C3=NC(CCC(=O)NCc4cccs4)C(=O)N23)cc1 (stereo not given)	x	n	x	n	x
C[C@]12CC(=CO)C(=O)C[C@@H]1CC[C@@H]1[C@@H]2CC[C@@]2(C)[C@H]1CC[C@]2(C)O	x	50µM	n	u	x
CC(C)c1cc(CN2CCN(CCC#N)CC2)cc(C(C)C)c1O	n	n	n	22µM	n
CSc1cccc(CNC(=O)CC2C(=O)NCCN2CC(C)(C)C)c1 (stereo not given)	n	n	n	40µM	n
CCCCS(=O)(=O)Nc1ccc2c(c1)ncn2C1CCCCC1	n	n	n	n	n
O=C(NC1CCCCC1)c1ccc(Cn2c(SCc3cccc(F)c3)nc3cccnc32)cc1	x	n	x	n	x
CCN(CC)Cc1oc(-c2ccccc2)cc1C(=O)O	n	n	n	50.1µM	n
CCCOc1ccc(C2C(C(=O)/C=C/c3ccco3)=C(O)C(=O)N2CCN2CCOCC2)cc1OC (stereo not given)	n	n	n	8.9µM	n
Fc1ccc(C[n+]2csc3ccccc32)cc1	n	n	n	n	n
CCOc1ccc(N=Cc2ccc3ccccc3c2)cc1	n	n	n	n	n
CC(NC(=O)c1ccccc1Cl)C(=O)N1CCN(Cc2ccc3c(c2)OCO3)CC1 (stereo not given)	n	n	n	14µM	n
Cc1c(NS(=O)(=O)c2cccc(C(=O)O)c2)c(=O)n(-c2ccccc2)n1C	n	n	n	n	n
SMILES	AMA1 RON2 block	AmpC detergent	AmpC inh no detg	Sm TGR inh	RE007 growth inh
Nc1c(-c2nc(-c3cccs3)no2)nnn1-c1ccc(Cl)cc1	x	n	x	n	x
O=C(CCOc1ccccc1)N(Cc1cccnc1)c1nc2c(Cl)cccc2s1	x	n	x	1.1µM	x
O=C(CCC(=O)N(Cc1ccco1)C(C(=O)NC1CCCC1)c1ccncc1)Nc1cccnc1 (stereo not given)	n	u	n	25.1µM	n
CC(C)N(C(=O)COC(=O)c1ccc(O)cc1)C(C)C	n	n	4µM	n	n
COc1ccc(NS(=O)(=O)c2ccc(-c3n[nH]c(=S)n3Cc3ccccc3)cc2)cc1	n	n	7.94µM	n	n
Cc1cc(SCC(=O)OCC(=O)N2CCN(C(=O)c3ccco3)CC2)c(C)cc1Br	n	u	n	u	n
Cc1ccc2oc(=O)c3cc(C(=O)N(Cc4ccccc4)C(C)C)sc3c2c1	x	n	x	n	x

High-throughput results: PubChem, National Center for Advancing Translational Sciences (NCATS)
